Screening results: PubChem BioAssay, National Center for Advancing Translational Sciences (NCATS)
TDP1 cell CPT: qHTS for Inhibitors of human tyrosyl-DNA phosphodiesterase 1 (TDP1): qHTS in cells in presence of CPT | Potency, µM (highest dose often 46.2 µM), for inactives: top-dose activity change, negative = growth inhibition, actives largely listed as inhibitors | chicken DT40 Tdp1-/-;hTDP1 cells + 20 nM CPT, ATP luminescence, 48 h | hit rate 12% among 420,000; also: potency is read from the fitted curve at half-maximal effect; % is scaled to controls: 0 for no effect and ±100 for the full control effect; nearly all actives have a fitted effect of over 55% in size
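Chicken DT40 Tdp1-/- cells complemented with human TDP1, 400 cells/well, exposed to compounds plus 20 nM camptothecin for at least 48 h at 37 C; viability read as ATP content by CellTiter-Glo luminescence.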
ClpP mod: qHTS Assay for Activators of ClpP; hit rate 1.9% among 340,000; AID 651965, 2013; ATP-dependent Clp protease proteolytic subunit (Bacillus subtilis (strain 168)), P80244; Potency, µM (series often up to 57.5 µM), inactives show at the top dose activity change, negative = active; purified B. subtilis ClpP, FRET peptide cleavage, 20 min; active = well fitted falling curve with a large enough effect; inconclusive = small, poorly fitted or top-dose-only effect; inactive = no such curve, though single readings can be large or run the other way; also: potency is read from the fitted curve at half-maximal effect; the source files actives as falling curves though it sought activators and does not explain the sign; nearly all actives have a fitted effect of over 65% in size
Target sequence (P80244 whole entry, looked up): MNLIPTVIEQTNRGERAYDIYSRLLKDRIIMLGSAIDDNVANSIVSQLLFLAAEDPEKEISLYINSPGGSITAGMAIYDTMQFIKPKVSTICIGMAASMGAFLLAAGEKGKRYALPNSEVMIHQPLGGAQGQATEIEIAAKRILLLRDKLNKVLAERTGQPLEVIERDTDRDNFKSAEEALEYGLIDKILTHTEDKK
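ClpP 10 microg/mL final, pH 8 Tris/KCl buffer with BSA, glycerol, Tween-20; compound pinned in; FRET-FV substrate; RT 20 min; Ex320/Em430; ΔFRET vs ADEP 5.8 microM, DMSO, no enzyme.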
DT40 TDP1 no CPT: qHTS for Inhibitors of human tyrosyl-DNA phosphodiesterase 1 (TDP1): qHTS in cells in absence of CPT; AID 686978, 2013; Potency, µM (top dose mostly 46.2 µM), for the others: at the top dose activity change, negative = growth inhibition, most hits filed as inhibitors; DT40 Tdp1-/- hTDP1 cells, no CPT, ATP luminescence, 48 h; hit rate 15% among 420,000; also: potency is read from the fitted curve at half-maximal effect; % is scaled to controls: 0 for no effect and ±100 for the full control effect; nearly all actives have a fitted effect of over 55% in size
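Growth of hTDP1-complemented DT40 Tdp1-knockout cells is measured by ATP luminescence after at least 48 hr compound exposure at 37 °C, with DMSO substituting for the 20 nM CPT used in the parallel screen.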
D3 ag: qHTS of D3 Dopamine Receptor Agonist: qHTS. D3R DiscoveRx beta-arrestin cells, luminescence, 90 min. max activation, %. hit rate 0.58% among 410,000. AID 652048, 2013; in the data active = max activation above about 30%; also: 0% is about no effect
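Agonist mode: compounds and dopamine controls were applied to plated cells for 90 min at 37 degrees C after an overnight attachment at 1500 cells/well. Luminescent read-out followed 30 - 60 minutes at room temperature with DiscoveRx detection reagent.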
DRD3 antagonist: qHTS of D3 Dopamine Receptor Antagonist: qHTS; D(3) dopamine receptor (Homo sapiens), P35462; hit rate 2.5% among 360,000; max response, negative = inhibition, %; AID 652054, 2013; D3R cells, DiscoveRx beta-arrestin luminescence, antagonist mode; active compounds read low; in the data active = max response below about -50%; inconclusive = no clear call, values can overlap the other calls; also: % is scaled to controls: 0 for no effect and ±100 for the full control effect
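Cells expressing the human receptor were seeded at 1500 cells/well, incubated overnight at 37 degrees C in 5% CO2, then exposed to library compounds with dopamine controls for 90 minutes at 37 degrees C before luminescent detection.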
IL1B secr inh: qHTS for Inhibitors of Inflammasome Signaling: IL-1-beta AlphaLISA Primary Screen; hit rate 4.7% among 360,000; activity change, % at 57.5 µM; AID 743279, 2014; THP-1 LPS/ATP IL-1B secretion, AlphaLISA, 16 h; active compounds read low; in the data active = activity change below about -50%; inconclusive = mostly about -30% to -49%; also: % is scaled to controls: 0 for no effect and ±100 for the full control effect
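THP-1 cells pretreated 1 hr with compounds (up to 57.5 uM final), then stimulated with LPS (250 ng/mL final) plus ATP (1.25 mM final); secreted IL-1B measured by AlphaLISA after 16 hr, decreased signal indicating inhibition.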
* = called active by the depositor; ? = inconclusive; / = not tested or not shown; [ ] = remark or other dose. Rows were chosen to be rich in hits. Some 21% of all compounds tested hit in one or more screens of this group. Unless noted, calls follow the shape of the dose curve; as a rule, active = well fitted inhibition curve with a large enough effect; inconclusive = small, poorly fitted or top-dose-only effect; inactive = flat fitted curve, though single readings scatter.

SMILES	TDP1 cell CPT	ClpP mod	DT40 TDP1 no CPT	D3 ag	DRD3 antagonist	IL1B secr inh
CCN=c1sc(C(=O)OC)cc(=O)n1CC	-11%	1%	-7%	0	-11	-2
CCOC(=O)c1sc(Nc2nc(OC)cc(OC)n2)nc1C	?	/	21µM*	6	15	53
CC1=C(/C=C/C(C)=C/C=C/C(C)=C/C=C/C=C(C)/C=C/C=C(C)/C=C/C2=C(C)C[C@@H](O)CC2(C)C)C(C)(C)C[C@H](O)C1	15µM*	/	15µM*	6	/	/
CCC(=S)/C=C1\Sc2ccccc2N1CCCS(=O)(=O)O	-29%	1%	-26%	7	-63*	19
Cc1ccc(N2C(=O)N(CC(=O)Nc3cccc(Cl)c3)C(=O)C2C)cc1 (stereo not drawn)	?	1%	?	2	23	-61*
COc1ccc(NC(=O)CCCN2C(=O)/C(=C\c3ccco3)SC2=S)cc1	?	-2%	16µM*	-2	-3	-71*
C[C@@H](NC(=O)[C@@H]1Cc2ccccc2CN1)C(=O)Nc1ccc2c(c1)OCCO2	?	-5%	?	1	-2	2
Cc1ccc(O)c(/C=N/NC(=O)Cc2ccc(Cl)cc2)c1	?	1%	?	-3	12	95
Cc1cccc(CNC(=O)CC2C(=O)NCCN2C2CCCC2)c1 (stereo not drawn)	8%	/	-7%	5	7	4
CCOC(=O)[C@]12CCCC=C1N(CCc1ccc(OC)c(OC)c1)C(=O)[C@H](CC(=O)NCCCCc1ccccc1)C2	?	1%	16µM*	-11	-3	-57*
Cc1ccc(-c2ccc(S(=O)(=O)NCC3CCCO3)cc2)cc1 (stereo not drawn)	?	0%	?	2	15	22
CCOC(=O)c1cnc2ccc(Cl)cc2c1Nc1ccc(N2CCOCC2)cc1	15µM*	-2%	15µM*	19	/	/
O=C(COc1ccc(Br)cc1CNCCCN1CCOCC1)Nc1ccccc1	16µM*	0%	21µM*	-16	?	-70*
CCOC(=O)N1CCN(CC(O)c2c[nH]c3ccccc23)CC1 (stereo not drawn)	?	-2%	-23%	-11	-18	-25
CC(C)(C)c1cc(NC(=O)CCSc2nnc3ccccn23)cc(C(C)(C)C)c1	-15%	-21%	-11%	14	28	18
CCCCCCC(C)NC(=S)Nc1cc(S(=O)(=O)N(C)C)ccc1C (stereo not drawn)	?	-2%	23µM*	-6	-26	-2
COc1ccccc1CNS(=O)(=O)c1ccc(N2CCCCS2(=O)=O)cc1	?	5%	23µM*	-4	/	/
COc1ccccc1C(=O)N/N=C/c1ccc2c(c1)OCO2	-2%	/	-15%	-3	-6	-1
CC1Cc2ccccc2N1S(=O)(=O)c1cnc[nH]1 (stereo not drawn)	1%	1%	-2%	-2	4	-21
O=C(O)c1cc(NC(=O)c2cccc(N3C(=O)c4ccccc4C3=O)c2)cc(C(=O)O)c1	3%	-9%	0%	-13	?	2
COc1cccc(CN2CCC(CO)(CC3CCCCO3)CC2)c1 (stereo not drawn)	2%	/	-8%	-30	-25	5
CN1C2CCC1CC(NS(=O)(=O)c1ccc(C#N)cc1)C2 (stereo not drawn)	-6%	1%	11%	-1	9	21
CCOc1c(Br)cc(C2CC(=O)Nc3cc(OC)c(OC)cc32)cc1OC (stereo not drawn)	?	0%	23µM*	1	-20	-2
